D3 ag: activates the human D3 dopamine receptor; D3R DiscoveRx beta-arrestin cells, luminescence, 90 min; max activation, %; hit rate 0.58% among 410,000; AID 652048; in the data active = max activation above about 30%; also: 0% is about no effect
Target sequence (P35462 whole entry, looked up): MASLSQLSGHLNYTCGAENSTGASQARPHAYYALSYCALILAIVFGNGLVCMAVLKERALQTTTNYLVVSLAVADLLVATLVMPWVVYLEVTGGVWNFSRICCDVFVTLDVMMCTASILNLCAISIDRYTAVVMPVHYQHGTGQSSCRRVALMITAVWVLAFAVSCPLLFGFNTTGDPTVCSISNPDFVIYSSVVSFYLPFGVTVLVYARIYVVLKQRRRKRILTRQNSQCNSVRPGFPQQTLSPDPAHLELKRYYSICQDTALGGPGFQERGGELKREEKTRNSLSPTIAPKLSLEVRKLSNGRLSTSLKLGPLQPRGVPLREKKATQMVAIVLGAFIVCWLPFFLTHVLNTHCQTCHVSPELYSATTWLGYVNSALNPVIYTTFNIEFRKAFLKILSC
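Agonist-mode cell screen: cells plated at 1500/well and incubated overnight at 37 °C, then exposed to library compounds for 90 min at 37 °C. Detection reagent was added for 30–60 min at room temperature, and luminescence was read.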
ATXN viability: cell viability loss in ATXN counter-screen; S2 cells (HEK-293 line with an ATXN2-luciferase reporter) viability, CellTiter-Fluor protease fluorescence, 24 h; Potency, µM (series often up to 56.7 µM), actives largely listed as cytotoxic; hit rate 0.49% among 400,000; AID 651635; also: potency is read from the fitted curve at half-maximal effect; nearly all actives have a fitted effect of over 40% in size
Integrin act MD: activates integrin-mediated alleviation for muscular dystrophy | hit rate 0.064% among 350,000 | AID 624291 | alpha7betagal myoblasts, beta-gal FDG fluorescence, 48 h | Potency, µM (series often up to 38.3 µM), inactives show at the top dose activation, most hits filed as activators;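 also: potency is read from the fitted curve at half-maximal effect; 100% = response of the positive control SU9516; nearly all actives have a fitted effect of over 60% in size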
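alpha7betagal+/- myoblasts (passage 13, 250/well) treated 48 h at 37C with compounds at 1:260 dilution of DMSO stock. Lysed, then beta-galactosidase activity read as FDG fluorescence (ex 480/em 540) after 30 min, with pre-read for autofluorescence.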
IL-1B inflam inh: inhibitors of inflammasome signaling (IL-1 beta secretion); THP-1 LPS/ATP IL-1B secretion, AlphaLISA, 16 h; stronger effect = lower value; activity change, % at 57.5 µM; hit rate 4.7% among 360,000; in the data active = activity change below about -50%; inconclusive = mostly about -30% to -49%; also: % is scaled to controls: 0 for no effect and ±100 for the full control effect
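Secreted IL-1B measured by AlphaLISA bead assay after 16 h compound exposure of THP-1 cells; compounds (final up to 57.5 uM) added 1 h before LPS (250 ng/mL) and ATP (1.25 mM) stimulation; lower signal means less secretion.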
DRD3 antagonist: blocks the human D3 dopamine receptor | max response, negative = inhibition, % | D3R cells, DiscoveRx beta-arrestin luminescence, antagonist mode; stronger effect = lower value | AID 652054 | hit rate 2.5% among 360,000; in the data active = max response below about -50%; inconclusive = no clear call, values can overlap the other calls; also: % is scaled to controls: 0 for no effect and ±100 for the full control effect
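Cells expressing the human receptor were seeded at 1500 cells/well, incubated overnight at 37 degrees C in 5% CO2, then exposed to library compounds with dopamine controls for 90 minutes at 37 degrees C before luminescent detection.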
ATXN2 expr inh: inhibitors of ATXN2 expression | HEK-293 ATXN2-luciferase reporter, luminescence, 24 h | Potency, µM (titrated, usually from 57 µM), inactives show at the highest dose activity change, negative = inhibition, most hits filed as inhibitors | hit rate 0.72% among 360,000; also: potency is read from the fitted curve at half-maximal effect; % is scaled to controls: 0 for no effect and ±100 for the full control effect; nearly all actives have a fitted effect of over 55% in size
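qHTS (up to 57 uM final) was run with 24 h compound exposure of reporter cells at 37 °C. Each well was multiplexed: SteadyGlo luminescence measured ATXN2-luciferase expression after a fluorogenic Gly-Phe-AFC viability readout (25 uM final).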
Active calls of the source: *; i = inactive; ? = inconclusive; . = no result given; [ ] = dose if it differs, or a comment. An excerpt weighted towards active compounds, which were near 7% of everything screened. Unless noted, calls follow the shape of the dose curve; as a rule, active = well fitted curve in the direction sought with a large enough effect; inconclusive = small, poorly fitted or top-dose-only effect, or another doubt; inactive = no such curve, though single readings can be large; an effect the other way counts as inactive or inconclusive.

SMILES	D3 ag	ATXN viability	Integrin act MD	IL-1B inflam inh	DRD3 antagonist	ATXN2 expr inh
COc1cccc(-c2onc3ccc(C(=O)/C=C/N(C)C)cc23)c1	1	?	1%	-66*	5	-14%
Cc1ccc(Oc2ncccc2NC(=O)CC2(CC(=O)O)CCCC2)c2c1CCC2	-3	i	1%	.	3	-11%
O=C(c1ccco1)N1CCN(Cc2ccc(Cl)cc2)CC1	-5	i	6%	-1	3	-1%
CC(Oc1ccc(Br)cc1)C(=O)NC1CCN(Cc2ccccc2)CC1 (stereo not drawn)	-32	i	-34%	-81*	-75*	-39%
Cc1nc2ccc(N)cc2c(=O)n1Cc1ccc(Cl)cc1	2	i	36%	0	2	40%
CCN1CCN(c2ccc(S(=O)(=O)N3CCCCC3)cc2NC(=O)COc2cc(C)ccc2Cl)CC1	-2	?	-64%	-65*	-7	?
Cc1ccc(CN2CC(=O)N3[C@H]4c5cc(Cl)ccc5OC[C@@H]4[C@H](c4ccccc4)[C@]3(C)C2=O)cc1	3	i	0%	-28	28	0%
Cc1cccc(/C=C/c2nc3ccccc3c(=O)[nH]2)c1	-4	i	0%	3	-22	4%
COc1ccc(/C=C/C(=O)Nc2ccccc2C(=O)NCC(c2ccc(OC)cc2)N(C)C)cc1 (stereo not drawn)	-29	?	-39%	-78*	-96*	?
Cc1ccc(NS(=O)(=O)c2cccc(C(=O)NC3CCN(Cc4ccccc4)CC3)c2)c(C)c1	-20	i	-72%	?	-97*	?
CC1CC(C)CN(C(=O)COC(=O)CNS(=O)(=O)/C=C/c2ccccc2)C1 (stereo not drawn)	-10	i	2%	-13	-29	-12%
O=C(NCc1ccc2c(c1)OCO2)c1ccc(CS(=O)Cc2cccc(Cl)c2)o1 (stereo not drawn)	0	i	?	-68*	-7	2%
Cc1noc2ncnc(Oc3ccc(C(C)(C)C)cc3)c12	5	i	-22%	20	7	6%
CCc1ccc(NC(=S)NC2CC3CCCC(C2)N3Cc2cccs2)cc1 (stereo not drawn)	-42	i	-37%	-90*	-70*	-36%
Oc1cc(-c2ccccc2)c2ccccc2c1	0	i	-32%	-113*	7	-10%
CCc1ccc(C2c3[nH]c4ccccc4c3CCN2C(=O)CN2CCN(CC)CC2)cc1 (stereo not drawn)	-14	25µM*	-65%	-72*	-55*	?
Cc1cccc(N2CCN(C(=O)/C=C/c3cccs3)CC2)c1C	43*	i	-19%	-4	3	13%
O=C(Nc1ccc(Oc2nnc(-c3ccccc3)c3ccccc23)cc1)c1ccccc1	-2	i	-28%	-62*	-15	-19%
CNC(=S)NNC(=O)COc1ccc(C)c(C)c1	3	i	16%	-15	-12	33%
COCCCn1c(SCc2nnc(-c3ccc(OC)c(OC)c3)o2)nc2ccccc2c1=O	30	i	-17%	?	40	-7%
Cc1ccc(C)c(OCCCCN2CCNCC2)c1C	-5	i	-35%	-13	0	.
COc1cc(NC(=O)Cn2ncc(Cl)c(Cl)c2=O)c(C)cc1[N+](=O)[O-]	6	17µM*	-63%	-95*	?	27µM*
COC(=O)c1sc(N)c(C(=O)OC)c1CSc1nnc(-c2ccccc2Cl)n1C	2	i	-3%	15	-12	8%
Cc1ccc(NC(=O)c2ncn(CC(=O)NCc3ccc4[nH]ccc4c3)n2)cc1C	-5	i	7%	-4	-10	26%
COc1cc(NC(=O)c2noc(C)c2[N+](=O)[O-])c(OC)cc1Cl	-2	i	-46%	-7	4	.
SMILES	D3 ag	ATXN viability	Integrin act MD	IL-1B inflam inh	DRD3 antagonist	ATXN2 expr inh
C[N+](C)(C)CCCCCC(=O)/C=N/O	0	i	4%	16	9	.
CCCN1CCC2(CC1)C(C#N)=C(N)Oc1c2sc2nc(C)cc(C)c12	16	i	0%	-3	0	17%
CCCn1ncc(CN2CCC(N3CCC(C(=O)N4CCOCC4)CC3)CC2)c1C	4	i	3%	11	11	-6%
COc1ccc(-c2sc(Nc3ccccc3)n[n+]2-c2ccccc2)cc1Br	5	i	23%	?	-1	5%
COc1ccc(C)cc1NC(=O)c1nn(-c2ccccc2)cc1OC	-1	i	-3%	-87*	6	-13%
Cc1ccc(-c2nn(-c3ccccc3)cc2NC(=O)CCl)cc1	2	?	-58%	-100*	-4	14%[11.3 µM]
CN1CCC(N(C)S(=O)(=O)c2ccc(Cl)cc2)CC1	-15	i	17%	26	9	1%
COc1cccc(CC(=O)Nc2cc(S(=O)(=O)N3CCCCC3)ccc2C)c1	1	i	-20%	23	1	2%
COc1cc(Nc2ncnc3onc(-c4ccc(Cl)cc4)c23)cc(OC)c1	9	i	.	.	.	6%
CCC(C(=O)c1ccc(O)cc1)c1ccccc1 (stereo not drawn)	-4	i	-16%	?	-5	-2%
COc1ccc(C(CCN)Cc2ccccc2)cc1 (stereo not drawn)	-15	i	0%	-51*	-17	0%
COc1ccc(C(=O)COC(=O)CCS(=O)(=O)c2ccc(C)cc2)c(OC)c1	-1	i	2%	14	7	-14%
Cn1ccnc1CC(C)(O)c1ccccc1 (stereo not drawn)	4	i	5%	3	5	.
Clc1cccc(Nc2ncnc3ccc(Br)cc23)c1	-9	i	28%	-58*	-8	-17%
O=C(c1cccnc1Cl)N(Cc1ccccc1)Cc1ccccc1	-4	i	-10%	-67*	-9	-20%
O=C(Cn1nnc(-c2ccccc2-n2cnnn2)n1)NCc1ccccc1	-3	i	4%	-3	-109*	11%
CCc1ccc(N2C(=O)C(Cl)=C(Nc3ccc(C(=O)N4CCCC4)cc3)C2=O)cc1	-14	i	0%	-92*	-57*	-9%
Cc1cccc(C2c3[nH]c4ccccc4c3CCN2C(=O)c2ccc(=O)[nH]c2)n1 (stereo not drawn)	-1	i	-23%	32	10	-6%
Nn1cnc2c([nH]c3ccccc32)c1=O	2	i	-3%	16	2	-14%
Cc1cc(C)cc(CC2CC(=O)N(c3nc(C)cc(C)n3)C2=O)c1 (stereo not drawn)	-3	i	1%	20	4	-3%
Cc1ccc(-c2nc(CSCC(=O)NCC3CCCO3)c(C)o2)cc1 (stereo not drawn)	4	i	4%	-8	5	2%
